Experimental data from PubChem BioAssay (Tox21).
Results filed as inconclusive are left out. Calls of active or inactive are those of the source. Unless noted, calls come from the whole dose curve; as a rule, active = well fitted curve in the direction sought with a large enough effect in the repeat runs; inconclusive = weak or mixed curves; inactive = no such curve, though single readings can be large; an effect the other way counts as inactive or inconclusive.

Experiments:
[1] = qHTS assay to identify small molecule antagonists of the glucocorticoid receptor (GR) signaling pathway - cell viability counter screen (AID 720693); note: nearly all actives have a fitted effect of over 55% in size
[2] = qHTS assay for identifying genotoxic compounds that show differential cytotoxicity against isogenic chicken DT40 cell lines with known DNA damage response pathways - wild type cell line (AID 743012); note: nearly all actives have a fitted effect of over 60% in size; note: potency is the fitted concentration of half-maximal effect
Summary of the method: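 300 wt DT40 cells/well; cpd (DMSO) pintool-transferred after ~0.5 h at 37 C/5% CO2; 40 h incubation; CellTiter-Glo added, 30 min RT; luminescence read.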

[3] = qHTS assay for identifying genotoxic compounds that show differential cytotoxicity against isogenic chicken DT40 cell lines with known DNA damage response pathways - Rev3 mutant cell line (AID 743014); note: nearly all actives have a fitted effect of over 55% in size; note: potency is the fitted concentration of half-maximal effect
[4] = qHTS assay for identifying genotoxic compounds that show differential cytotoxicity against isogenic chicken DT40 cell lines with known DNA damage response pathways - Rad54/Ku70 mutant cell line (AID 743015); note: nearly all actives have a fitted effect of over 60% in size; note: potency is the fitted concentration of half-maximal effect
[5] = qHTS assay to identify small molecule antagonists of the androgen receptor (AR) signaling pathway - cell viability counter screen (AID 743033; note: nearly all actives have a fitted effect of over 45% in size)
[6] = target: Androgen receptor (Homo sapiens) (UniProt P10275); experiment: qHTS assay to identify small molecule antagonists of the androgen receptor (AR) signaling pathway (AID 743035; active = well fitted inhibition curve with a large enough effect in the signal ratio in the repeat runs, not every such curve was filed as active; the % refers to the signal ratio)
Summary of the method: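 In this cell-based reporter screen, compounds were tested in concentration series against R1881-activated HEK293 cells expressing beta-lactamase under UAS control; after 16 h at 37C, FRET substrate was added and fluorescence read 2 h later.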

[7] = target: Androgen receptor (Homo sapiens) (UniProt P10275); experiment: qHTS assay to identify small molecule agonists of the androgen receptor (AR) signaling pathway using the MDA cell line (AID 743040; note: nearly all actives have a fitted effect of over 20% in size)
Summary of the method: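 Testing was done with the MDA-kb2 AR-luc line, a human breast carcinoma stably transfected with MMTV-luciferase containing AR and GR response elements. Cells were exposed 16 h at 37C before ONE-Glo luminescence detection.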

[8] = qHTS assay to identify small molecule antagonists of the androgen receptor (AR) signaling pathway using the MDA cell line - cell viability counter screen (AID 743041; note: nearly all actives have a fitted effect of over 45% in size)
Summary of the method: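 Compound exposure lasted 16 h at 37C in MDA-kb2 AR-luc cells stimulated with R1881. Protease-based CellTiter-Fluor reagent was applied for the final 30 min and fluorescence measured.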

[9] = target: Androgen receptor (Homo sapiens) (UniProt P10275); experiment: qHTS assay to identify small molecule antagonists of the androgen receptor (AR) signaling pathway using the MDA cell line (AID 743042; note: nearly all actives have a fitted effect of over 55% in size)
Summary of the method: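 MDA-kb2 breast carcinoma cells carrying MMTV-luciferase (AR/GR responsive) were co-treated with compounds and the agonist R1881 for 16 h at 37C. Inhibition read as ONE-Glo luminescence; CellTiter-Fluor fluorescence measured in parallel for cytotoxicity.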

[10] = qHTS assay to identify small molecule antagonists of the thyroid receptor (TR) signaling pathway - cell viability counter screen (AID 743064); note: nearly all actives have a fitted effect of over 50% in size
Summary of the method: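 Rat GH3 pituitary tumor cells stably expressing two TR response elements driving luciferase were plated, rested 4 h, then dosed with library compounds and T3 (1 nM final). After 23.5 h at 37 °C, CellTiter-Fluor was added for 30 min and fluorescence recorded.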

[11] = qHTS assay to identify small molecule antagonists of the thyroid receptor (TR) signaling pathway (AID 743065); note: series mostly up to about 70 µM; nearly all actives have a fitted effect of over 55% in size
Summary of the method: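 GH3.TRE-Luc rat pituitary cells (two TREs driving luciferase) were dosed with compound, then stimulated with 1 nM T3 (final) for 23.5 h at 37 C. ONE-Glo luminescence was the read-out, with CellTiter-Fluor fluorescence as the cytotoxicity counter-screen.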

[12] = test system: thyroid hormone receptor (rat, GH3 cells); experiment: qHTS assay to identify small molecule agonists of the thyroid receptor (TR) signaling pathway (AID 743066; calls by dose curve)
[13] = target: Estrogen receptor (Homo sapiens) (UniProt P03372); experiment: qHTS assay to identify small molecule antagonists of the estrogen receptor alpha (ER-alpha) signaling pathway (AID 743069; active = well fitted curve in the direction sought with a large enough effect in the signal ratio in the repeat runs, not every such curve was filed as active; the % refers to the signal ratio)
Summary of the method: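 In this cell-based reporter format, GripTite HEK293 cells harbouring ER-alpha-UAS-bla were grown overnight with 2% charcoal-stripped FBS, dosed with DMSO-dissolved compounds, then challenged with 17beta-estradiol. After 18 hr at 37C, beta-lactamase activity was detected by FRET fluorescence.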

[14] = qHTS assay to identify small molecule antagonists of the estrogen receptor alpha (ER-alpha) signaling pathway - cell viability counter screen (AID 743074; calls by dose curve; note: nearly all actives have a fitted effect of over 45% in size)
[15] = target: Estrogen receptor (Homo sapiens) (UniProt P03372); experiment: qHTS assay to identify small molecule agonists of the estrogen receptor alpha (ER-alpha) signaling pathway (AID 743075; calls by dose curve)
[16] = target: Estrogen receptor (Homo sapiens) (UniProt P03372); experiment: qHTS assay to identify small molecule agonists of the estrogen receptor alpha (ER-alpha) signaling pathway using the BG1 cell line (AID 743079); note: nearly all actives have a fitted effect of over 20% in size
[17] = qHTS assay to identify small molecule antagonists of the estrogen receptor alpha (ER-alpha) signaling pathway using the BG1 cell line - cell viability counter screen (AID 743081);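 note: compound given together with 17beta-estradiol as the ER stimulus; series mostly up to about 70 µM; nearly all actives have a fitted effect of over 45% in size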
[18] = target: Aromatase (Homo sapiens) (UniProt P11511); experiment: qHTS assay to identify aromatase inhibitors (AID 743083); note: nearly all actives have a fitted effect of over 55% in size; note: potency is the fitted concentration of half-maximal effect; for activity, negative = inhibition: series mostly up to about 70 µM
[19] = qHTS assay to identify small molecule antagonists of the estrogen receptor alpha (ER-alpha) signaling pathway using the BG1 cell line (AID 743080; calls by dose curve;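 note: BG1 cells stimulated with 17beta-estradiol alongside compound; series mostly up to about 70 µM; nearly all actives have a fitted effect of over 25% in size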)
Summary of the method: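 BG1-Luc-4E2 cells (endogenous full-length ER-alpha, 4xERE luciferase) hormone-starved 5 days in charcoal-stripped FBS, plated 4,000/well for 24 h, then compound plus 17beta-estradiol for 21.5 h at 37 C; ONE-Glo luminescence read.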
% is set by controls: 0 for no effect and ±100 for the full control effect.

Aromatase (Homo sapiens), sequence (P11511 whole entry, looked up): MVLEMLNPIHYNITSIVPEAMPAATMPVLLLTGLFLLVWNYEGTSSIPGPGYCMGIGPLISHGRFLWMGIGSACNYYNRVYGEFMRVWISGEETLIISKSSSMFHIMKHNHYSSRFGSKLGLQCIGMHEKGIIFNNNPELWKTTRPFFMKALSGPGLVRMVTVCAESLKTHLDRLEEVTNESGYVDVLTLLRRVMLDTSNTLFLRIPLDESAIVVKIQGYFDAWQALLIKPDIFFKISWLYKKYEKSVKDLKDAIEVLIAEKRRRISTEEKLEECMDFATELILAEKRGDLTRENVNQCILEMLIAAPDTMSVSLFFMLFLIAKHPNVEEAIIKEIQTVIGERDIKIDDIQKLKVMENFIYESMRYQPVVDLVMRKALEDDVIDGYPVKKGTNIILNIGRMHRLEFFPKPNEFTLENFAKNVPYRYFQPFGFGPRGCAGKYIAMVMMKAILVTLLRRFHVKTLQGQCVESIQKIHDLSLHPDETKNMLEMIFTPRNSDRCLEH
Androgen receptor (Homo sapiens), sequence (P10275 whole entry, looked up): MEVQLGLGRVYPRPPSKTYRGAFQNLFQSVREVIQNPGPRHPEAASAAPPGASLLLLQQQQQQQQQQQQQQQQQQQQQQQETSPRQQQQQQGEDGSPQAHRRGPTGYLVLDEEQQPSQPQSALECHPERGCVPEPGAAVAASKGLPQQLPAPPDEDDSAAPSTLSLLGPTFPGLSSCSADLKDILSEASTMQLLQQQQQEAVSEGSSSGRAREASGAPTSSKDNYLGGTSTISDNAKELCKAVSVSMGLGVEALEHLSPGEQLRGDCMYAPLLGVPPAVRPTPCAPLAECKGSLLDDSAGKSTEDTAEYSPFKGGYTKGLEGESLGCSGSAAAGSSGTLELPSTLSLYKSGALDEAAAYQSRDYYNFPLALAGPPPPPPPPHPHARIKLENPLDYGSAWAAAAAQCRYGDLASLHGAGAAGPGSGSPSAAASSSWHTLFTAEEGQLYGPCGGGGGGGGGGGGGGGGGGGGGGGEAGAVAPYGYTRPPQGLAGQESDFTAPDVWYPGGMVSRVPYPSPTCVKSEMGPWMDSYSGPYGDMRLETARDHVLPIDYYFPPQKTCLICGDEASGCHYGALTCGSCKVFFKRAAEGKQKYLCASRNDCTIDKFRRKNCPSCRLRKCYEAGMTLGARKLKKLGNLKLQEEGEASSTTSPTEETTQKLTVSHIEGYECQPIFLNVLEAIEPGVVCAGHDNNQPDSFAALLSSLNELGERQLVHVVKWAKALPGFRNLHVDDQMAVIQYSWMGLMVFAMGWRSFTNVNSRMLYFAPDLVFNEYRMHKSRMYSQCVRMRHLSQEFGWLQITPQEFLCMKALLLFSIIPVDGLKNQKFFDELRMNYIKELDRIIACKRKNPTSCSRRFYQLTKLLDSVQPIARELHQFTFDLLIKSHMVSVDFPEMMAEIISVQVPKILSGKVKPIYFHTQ
Estrogen receptor (Homo sapiens), sequence (P03372 whole entry, looked up): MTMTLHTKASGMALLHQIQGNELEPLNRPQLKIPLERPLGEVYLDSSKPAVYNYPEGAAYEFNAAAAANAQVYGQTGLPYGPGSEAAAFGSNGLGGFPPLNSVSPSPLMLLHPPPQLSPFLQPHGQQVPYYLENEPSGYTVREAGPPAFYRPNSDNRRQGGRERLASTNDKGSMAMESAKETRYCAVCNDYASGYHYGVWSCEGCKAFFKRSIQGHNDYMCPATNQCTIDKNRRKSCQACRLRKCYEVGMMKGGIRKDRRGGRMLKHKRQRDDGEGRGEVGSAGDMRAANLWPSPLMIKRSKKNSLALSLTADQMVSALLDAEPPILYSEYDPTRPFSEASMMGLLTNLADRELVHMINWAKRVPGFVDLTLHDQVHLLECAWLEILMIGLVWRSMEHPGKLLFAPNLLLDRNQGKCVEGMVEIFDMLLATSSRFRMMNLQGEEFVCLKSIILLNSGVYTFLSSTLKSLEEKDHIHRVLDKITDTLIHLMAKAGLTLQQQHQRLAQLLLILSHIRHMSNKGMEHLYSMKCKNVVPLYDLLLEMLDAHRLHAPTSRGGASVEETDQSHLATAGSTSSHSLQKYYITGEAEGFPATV

COc1cc(NS(=O)(=O)c2ccc(N)cc2)nc(OC)n1
inactive: outcome [1] | Potency [2] | Potency [3] | Potency [4] | Potency [5] | Potency [6] | outcome [7] | Potency [8] | Potency [9] | Potency [10] | Potency [11] | outcome [12] | outcome [13] | outcome [14] | outcome [15] | Potency [16] | outcome [17] | Potency [18]

CC/C=C\CC1=C(C)CCC1=O
inactive: outcome [1] | Potency [2] | Potency [3] | Potency [4] | Potency [5] | outcome [7] | Potency [8] | Potency [10] | outcome [12] | outcome [14] | outcome [17] | Potency [18]

CCCC(=O)C(C)=O
inactive: outcome [1] | Potency [2] | Potency [3] | Potency [4] | Potency [5] | Potency [8] | Potency [10] | Potency [11] | outcome [12] | outcome [13] | outcome [14] | outcome [15] | Potency [16] | Potency [19] | outcome [17] | Potency [18]

CCCCCCCCCC(C)=O
inactive: outcome [1] | Potency [2] | Potency [3] | Potency [4] | Potency [5] | Potency [6] | outcome [7] | Potency [8] | Potency [9] | Potency [10] | Potency [11] | outcome [12] | outcome [13] | outcome [14] | outcome [15] | Potency [16] | Potency [19] | outcome [17] | Potency [18]

CCCCCCCCOS(=O)(=O)O
inactive: outcome [1] | Potency [2] | Potency [3] | Potency [4] | Potency [5] | Potency [8] | Potency [10] | Potency [11] | outcome [12] | outcome [13] | outcome [14] | outcome [15] | Potency [16] | Potency [19] | outcome [17] | Potency [18]

O=C(NCC(O)CO)c1c(I)c(C(=O)NCC(O)CO)c(I)c(N(CCO)C(=O)CO)c1I (centres undefined)
inactive: outcome [1] | Potency [2] | Potency [3] | Potency [4] | Potency [5] | Potency [8] | Potency [10] | Potency [11] | outcome [12] | outcome [14] | outcome [17]

O=C1CCCC(=O)O1
inactive: outcome [1] | Potency [2] | Potency [3] | Potency [4] | Potency [5] | Potency [8] | Potency [10] | outcome [12] | outcome [13] | outcome [15] | Potency [16] | Potency [19] | outcome [17] | Potency [18]

COCCOC(=O)C1=C(C)NC(C)=C(C(=O)OC(C)C)C1c1cccc([N+](=O)[O-])c1 (centres undefined)
active: Potency [2] 26.6 µM | Potency [3] 26.6 µM | Potency [4] 23.7 µM
inactive: outcome [1] | Potency [5] | Potency [8] | Potency [10] | outcome [12] | outcome [14] | outcome [15] | Potency [16] | Potency [19] | outcome [17] | Potency [18]

c1ccc2nccnc2c1
active: Potency [4] 63.1 µM
inactive: outcome [1] | Potency [2] | Potency [3] | Potency [5] | Potency [8] | Potency [10] | Potency [11] | outcome [12] | outcome [13] | outcome [15] | Potency [16] | Potency [19] | outcome [17] | Potency [18]

O=C1c2ccccc2C(=O)C1c1ccccc1
inactive: outcome [1] | Potency [2] | Potency [3] | Potency [4] | Potency [5] | Potency [8] | Potency [10] | outcome [12] | outcome [13] | outcome [14] | outcome [15] | Potency [16] | Potency [19] | outcome [17] | Potency [18]

C[Si](C)=O
inactive: viability change, negative = cytotoxic [1] -9.5% [at 7.04 µM] | activity change, negative = cytotoxicity [2] 12.9% [at 8.52 µM] | activity, negative = cytotoxicity [3] -9.66% [at 8.53 µM] | activity change, negative = cytotoxicity [4] 1.94% [at 8.55 µM] | activity change, negative = cytotoxicity [5] 2.74% [at 7.04 µM] | viability change, negative = cytotoxic [8] -9.84% [at 8.47 µM] | activity change, negative = cytotoxic [10] -4.47% [at 8.44 µM] | activity, negative = inhibition [11] 0.0327% [at 8.44 µM] | activation [12] 0.231% [at 8.08 µM] | activity, negative = cytotoxicity [14] 5.35% [at 6.72 µM] | activity change, negative = cytotoxicity [17] -7.83% [at 8.47 µM] | activity, negative = inhibition [18] 11% [at 8.47 µM]

CC(C)N(c1ccccc1)C(C)C
inactive: outcome [1] | Potency [2] | Potency [3] | Potency [4] | Potency [5] | Potency [8] | Potency [10] | outcome [12] | outcome [13] | outcome [14] | outcome [15] | Potency [16] | Potency [19] | outcome [17] | Potency [18]

O=C(OCC1(COC(=O)c2cccnc2)CCCC(COC(=O)c2cccnc2)(COC(=O)c2cccnc2)C1O)c1cccnc1
inactive: outcome [1] | Potency [2] | Potency [3] | Potency [4] | Potency [5] | Potency [8] | Potency [10] | Potency [11] | outcome [12] | outcome [14] | outcome [17] | Potency [18]

CCOCCOCCOCC
inactive: outcome [1] | Potency [2] | Potency [3] | Potency [4] | Potency [5] | Potency [8] | Potency [10] | Potency [11] | outcome [12] | outcome [14] | outcome [17] | Potency [18]

FC(F)(F)c1ccccc1-n1ccnc1
active: Potency [18] 6.68 µM
inactive: outcome [1] | Potency [2] | Potency [3] | Potency [4] | Potency [5] | Potency [8] | Potency [10] | Potency [11] | outcome [12] | outcome [14] | outcome [17]

C=C(C)C(=O)OCCOP(=O)(O)OCCOC(=O)C(=C)C
inactive: outcome [1] | Potency [2] | Potency [3] | Potency [4] | Potency [5] | Potency [8] | Potency [10] | Potency [11] | outcome [12] | outcome [13] | outcome [14] | outcome [15] | Potency [16] | Potency [19] | outcome [17] | Potency [18]

CCCCNc1ccc(C(=O)OCCN(C)C)cc1
active: Potency [2] 5.07 µM | Potency [3] 2.85 µM | Potency [4] 5.07 µM
inactive: outcome [1] | Potency [5] | Potency [8] | Potency [10] | outcome [12] | outcome [14] | outcome [17] | Potency [18]

CC(C)C[C@H](NC(=O)CNC(=O)[C@H](Cc1ccc(O)cc1)NC(=O)[C@H](CO)NC(=O)[C@H](Cc1c[nH]c2ccccc12)NC(=O)[C@H](Cc1cnc[nH]1)NC(=O)[C@@H]1CCC(=O)N1)C(=O)N[C@@H](CCCN=C(N)N)C(=O)N1CCC[C@H]1C(=O)NCC(N)=O (stereo in doubt)
inactive: outcome [1] | Potency [2] | Potency [3] | Potency [4] | Potency [5] | Potency [8] | Potency [10] | outcome [12] | outcome [14]
